The entries come from a sample that favours hits as a whole.
Tgondii IFNg: blocks Toxoplasma gondii growth in the presence of IFN-gamma. Toxoplasma gondii growth in IFN-gamma-treated host cells; hits give low values. 69,000 tested, 3.8% active. activity change, negative = inhibition, % (test concentration not listed). AID 1259416; in the data active = activity change below about -70%, passing the limit was not always enough;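 also: host cells are HeLa cells infected with Toxoplasma gondii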
A number is an active result; ! = not confirmed by another sample.

Screening CC(C)[C@H](CO)Nc1nc(Nc2cccc(Cl)c2)c2ncn(C(C)C)c2n1 returned Tgondii IFNg -74.
`COc1ccc(OCc2nnc(SCC(=O)Nc3ccc4ccccc4c3)o2)cc1` gave Tgondii IFNg inactive.
Screening Nc1ncnc2c1c(-c1cnc3[nH]ccc3c1)nn2C1CCCC1 returned Tgondii IFNg -77.5.
Screening CCCCCC1CCC(c2ccc(C#N)c(Cl)n2)CC1 (stereo unspecified) returned Tgondii IFNg inactive.
For C=CCN1CCCC12CCCN(S(=O)(=O)c1ccc(C)cc1)C2 (stereo unspecified) the results were Tgondii IFNg inactive.
For CC(=O)c1ccc(-c2nccc(CCC(F)(F)F)n2)s1 the results were Tgondii IFNg inactive.
For COc1ccc2c(c1)c(=O)oc1cc3occ(C(C)(C)C)c3cc12 the results were Tgondii IFNg inactive.
Screening O=C1Cc2cc(Cl)ccc2N1 returned Tgondii IFNg inactive.
Screening COc1ccc(-n2c(C)c3c(OC)cccc(=O)c3c2C)cc1 returned Tgondii IFNg inactive.
For Cn1cnc2c(NCc3ccccc3)nc(NCCO)nc21 the results were Tgondii IFNg inactive.
Screening NC(=S)c1cc(-c2ccccc2)c(C(F)(F)F)s1 returned Tgondii IFNg -93.
Screening CC[C@@]1(O)C(=O)OCc2c1cc1n(c2=O)Cc2c-1nc1cc(F)c(C)c3c1c2[C@@H](N)CC3 returned Tgondii IFNg -86.2.
Screening COCCNC(=O)c1nc2c(s1)CCCN2C(=O)c1ccccc1 returned Tgondii IFNg inactive.
For COc1ccccc1CNC(=O)CN1CCC(O)(c2ccccc2C)C1 (stereo unspecified) the results were Tgondii IFNg inactive.
O=C(c1cccs1)N1CCC[C@H]1Cn1nnc2ccccc2c1=O was read as Tgondii IFNg inactive.
C=CCSc1ncnc2c1sc1nc(C)cc(C)c12 was read as Tgondii IFNg inactive.
Cc1ccc(NC(=O)N2CCC(c3nc(C(=O)N4CCCC4)c(C)o3)CC2)cc1F was read as Tgondii IFNg inactive.
`CC1(C)NC(=O)N(CCCC(=O)O)C1=O` gave Tgondii IFNg inactive.
Screening CC(C)Nc1nc(CSc2ccccn2)cc(=O)[nH]1 returned Tgondii IFNg inactive.
For Cc1ccc(N2CC3(CCN(C(=O)Cc4ccc(F)cc4)C3)CC2=O)cc1 (stereo unspecified) the results were Tgondii IFNg -113.
Screening O=C(Cn1ncc2c(N3CCN(c4ccccn4)CC3)ncnc21)Nc1ccccc1C(F)(F)F returned Tgondii IFNg inactive.
For O=C(c1cc2cccnc2n(Cc2ccc(Cl)cc2)c1=O)N1CCN(c2ccccc2)CC1 the results were Tgondii IFNg inactive.
`Cn1cc(Cl)c(-c2c(-c3ccccc3)ncn2CCc2cnc[nH]2)n1` gave Tgondii IFNg inactive.
Cc1ccccc1N1CC2(CCN(C(=O)Cc3ccc(F)cc3)C2)CC1=O (stereo unspecified) was read as Tgondii IFNg inactive.
For Cc1ccc(F)cc1S(=O)(=O)N1CCC(c2nc(C(=O)N3CCCCC3)c(C)o2)CC1 the results were Tgondii IFNg -77.
CCOC(=O)c1ccc(NC(=O)Cn2ncc3c(N4CCN(c5ccccc5)CC4)ncnc32)cc1 was read as Tgondii IFNg inactive.
For FC(F)(F)c1cc(N/N=C2/CCSc3sccc32)cc(C(F)(F)F)c1 the results were Tgondii IFNg -103.
Screening Cc1ccc(-c2cc(NC3CCCC3)nc3[nH]ccc23)c(N)n1 returned Tgondii IFNg inactive.
Screening CCOc1ccc(NC(=O)Cn2ncc3c(N(CC)CC)ncnc32)cc1 returned Tgondii IFNg inactive.
For Cn1cc(N2C[C@@H]3CN(Cc4ccoc4)C[C@H]3C2=O)cn1 the results were Tgondii IFNg inactive.
Screening Cc1nc(N(C)C)nc2c1COCC21CCN(C(=O)C2CC2)C1 (stereo unspecified) returned Tgondii IFNg inactive.
Cc1ccc(NC(=O)Cn2c(=O)cc(C(=O)N3CCc4ccccc4C3)c3ccccc32)cc1C was read as Tgondii IFNg inactive.
`CC(C)N1c2ccc(F)cc2[C@@H]2CN(C(=O)c3ccco3)CC[C@H]21` gave Tgondii IFNg inactive.
For CN(C)C(=O)COCC1CC2(CCN(Cc3cnn(C)c3)CC2)CO1 (stereo unspecified) the results were Tgondii IFNg inactive.
For Cc1ccc(S(=O)(=O)N(C)C[C@@H]2Oc3cc(C#CC4CCCC4)ccc3S(=O)(=O)N([C@@H](C)CO)C[C@@H]2C)cc1 the results were Tgondii IFNg -114.
CC(C)N1CCN(CC#N)C2(CCN(Cc3cncn3C)C2)C1=O (stereo unspecified) was read as Tgondii IFNg inactive.
Screening CNC(=O)c1ccc(-c2ccnc3c2ccn3C)o1 returned Tgondii IFNg inactive.
COc1ccc(CNC(=O)c2nc3c(s2)CCN(C(C)=O)CC3)cc1 was read as Tgondii IFNg inactive.
For CSc1cccc(NC(=O)N2CCC(c3nc(C(=O)N(C)C)c(C)o3)CC2)c1 the results were Tgondii IFNg inactive.
`COC(Cn1cnc2ccc(F)cc2c1=O)c1cccs1` (stereo unspecified) gave Tgondii IFNg inactive.
`O=C(Cn1ncc2c(N3CCCCCC3)ncnc21)NCCC1=CCCCC1` gave Tgondii IFNg inactive.
For Cc1ccc(SCCC(=O)c2ccc(Cl)cc2)cc1 the results were Tgondii IFNg inactive.
Cc1oc(C2CCN(C(=O)Nc3cccc(F)c3C)CC2)nc1C(=O)N(C)C was read as Tgondii IFNg -79.4.
For Cc1ccc(S(=O)(=O)NC(C(=O)O)C(C)O)cc1 (stereo unspecified) the results were Tgondii IFNg inactive.
COC(=O)Nc1nc2ccc(C(=O)c3ccccc3)cc2[nH]1 was read as Tgondii IFNg -78.8.
For CCS(=O)(=O)N1CCC2(CC1)CC(CC(=O)NC1CC1)c1ccccc1O2 (stereo unspecified) the results were Tgondii IFNg inactive.
Screening Cc1c(C(=O)N2CC(C)CC(C)C2)oc2ccc3c(c12)C(=O)CC1(CCCCC1)O3 (stereo unspecified) returned Tgondii IFNg inactive.
`CN1CCN(Cc2ccccc2Oc2ncc(C(F)(F)F)cc2Cl)CC1` gave Tgondii IFNg inactive.
Screening CN(C)C(=O)COC1C2CCCC1CN(c1nncs1)C2 (stereo unspecified) returned Tgondii IFNg inactive.
For Cc1ccc2c(c1C)-n1cccc1C1(CCN(C(=O)CC3CCCC3)CC1)N2 the results were Tgondii IFNg -88.
For CCC(C)n1ncn(-c2ccc(N3CCN(c4ccc(OCC5COC(Cn6cncn6)(c6ccc(Cl)cc6Cl)O5)cc4)CC3)cc2)c1=O (stereo unspecified) the results were Tgondii IFNg -95.1.
For Cc1ccc(S(=O)(=O)Nc2ccc3c(c2)C(=O)N([C@H](C)CO)C[C@H](C)[C@H](CN(C)S(=O)(=O)c2cccs2)OCCCC[C@@H](C)O3)cc1 the results were Tgondii IFNg inactive.
Screening COc1cc(OC)cc(C(=O)N2CCC3(CC2)Nc2ccc(Cl)cc2-n2cccc23)c1 returned Tgondii IFNg inactive.
`COc1ccccc1N1CCN(CCCCNC(=O)c2ccc(-c3ccc(C(C)=O)cc3)cc2)CC1` gave Tgondii IFNg inactive.
CCn1ccnc1CN(C)Cc1sccc1C was read as Tgondii IFNg inactive.
`c1ccc(C2CCCCN2Cc2ccc(-c3ccn[nH]3)s2)nc1` (stereo unspecified) gave Tgondii IFNg inactive.
Cc1nc([C@H]2C[C@@H]3CCN(C(=O)Cc4ccccc4C)C[C@@H]3O2)n[nH]1 was read as Tgondii IFNg inactive.
For CC1CCN(S(=O)(=O)c2ccc3c(c2)CCC(=O)N3CC(=O)Nc2ccc(F)c(F)c2)CC1 the results were Tgondii IFNg inactive.
`COc1ccc(S(=O)(=O)N(C)C[C@H]2OCCCC[C@H](C)Oc3ccc(NC(=O)Cc4ccccc4)cc3C(=O)N([C@@H](C)CO)C[C@@H]2C)cc1` gave Tgondii IFNg -108.
For CC(=O)N1C2CCN(Cc3ccsc3)CC2C[C@H]1Cn1cncn1 (stereo partly specified) the results were Tgondii IFNg inactive.

Source: PubChem (Broad Institute)
